# About 79,000 compounds went through this panel and 15% of them were active in at least one assay; those are over-represented in the sample as a whole. A number with no mark means an inactive call. The source made the active and inactive calls. Cut-off read from the data, not from the text of the source: active = growth inhibition above about 70%; inactive = the rest.
# Key:
# [1] = NCI Yeast Anticancer Drug Screen. Data for the rad50 strain (AID 155);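 note: 0% = growth of vehicle-only cultures of the same strain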; conditions: S. cerevisiae rad50 strain growth inhibition; at 50.0 µM; hits give high values
# Procedure, shortened: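 DNA repair mutant yeast, compound exposure, growth read-out; inhibition is taken relative to vehicle.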
# [2] = NCI Yeast Anticancer Drug Screen. Data for the mec2-1 strain (AID 157); conditions: S. cerevisiae mec2-1 strain, at 50.0 µM, hits give high values
# Procedure, shortened: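 mec2-1 yeast strain, carrying an alteration in DNA damage repair or cell cycle control, was exposed to compounds; growth inhibition was measured relative to vehicle-treated controls.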
# [3] = NCI Yeast Anticancer Drug Screen. Data for the sgs1 mgt1 strain (AID 161);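 note: 0% = growth of cultures given vehicle only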; conditions: S. cerevisiae sgs1 mgt1 strain, at 50.0 µM, hits give high values
# Procedure, shortened: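 Yeast cells carrying a defined DNA-repair defect were exposed to test compounds. Growth inhibition was measured relative to vehicle-treated controls.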
# [4] = NCI Yeast Anticancer Drug Screen. Data for the cln2 rad14 strain (AID 165);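 note: 0% = growth equal to vehicle treated cultures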; conditions: S. cerevisiae cln2 rad14 strain, at 50.0 µM, hits give high values
# Procedure, shortened: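 Yeast carrying cln2 and rad14 alterations (cell cycle control and DNA damage repair) were exposed to compounds. Growth inhibition was measured against vehicle-treated controls.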
# [5] = NCI Yeast Anticancer Drug Screen. Data for the bub3 strain (AID 167); conditions: S. cerevisiae bub3 mutant strain, at 50.0 µM, hits give high values
# Procedure, shortened: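 In this screen, a yeast mutant lacking normal mitotic checkpoint function is challenged with compound. Relative growth versus vehicle gives the inhibition value.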
# [6] = NCI Yeast Anticancer Drug Screen. Data for the mlh1 rad18 strain (AID 175); conditions: S. cerevisiae mlh1 rad18 strain growth inhibition; at 50.0 µM; hits give high values
# Procedure, shortened: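 Growth inhibition of the yeast strain was measured after compound exposure and expressed relative to vehicle-treated controls. The strain carries defined defects in DNA damage repair.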
Compound,growth inhibition [1],growth inhibition [2],growth inhibition [3],growth inhibition [4],growth inhibition [5],growth inhibition [6]
CS(=O)(=O)c1ccc([As](=O)(O)O)cc1,5.7%,0.1%,20.6%,-34.1%,5.2%,-11.8%
CN(C)P(=S)(CCPc1ccccc1)N(C)C (centres undefined),-13.5%,-23.6%,-12.8%,2.95%,-5.75%,-5.8%
COc1cc2c(cc1O)CNCC2c1ccc(O)c(C)c1 (centres undefined),-10.8%,-14.6%,9.55%,-13.8%,-11.4%,-4.7%
CCOc1cc(CCNC)c2c(ccc3ccc(OC)c(O)c32)c1OC,27.2%,-0.4%,4.75%,26.9%,-7.2%,-36.8%
CC(CN1NC12CCCC2)N1NC12CCCC2 (centres undefined),0.95%,-1.85%,29.2%,24.4%,15.6%,-35.5%
CCOC(=O)C1C(C=C(C)C)C1(C)C (centres undefined),-14.3%,-17.4%,-8.8%,-10.8%,-16.6%,-3.95%
CN/N=C(/CCN1CCCC1)CC(c1ccccc1)c1c(O)c2ccccc2oc1=O (centres undefined),35.5%,9%,29.6%,35.2%,31.5%,37.4%
CC1CN=C(Nc2ccc(F)cc2F)S1 (centres undefined),-9.1%,-8.6%,-65.7%,-24.4%,12.5%,-36.6%
CC[N+](CC)(CC)CC#CC[N+](CC)(CC)CC,5.65%,5%,14.3%,1.45%,12.8%,6.1%
Cc1ccccc1/C(=C/c1ccc([N+](=O)[O-])cc1)C(=O)Nc1ccc(S(=O)(=O)F)cc1,97.1% (active),95.5% (active),96.3% (active),96.3% (active),96.5% (active),97.5% (active)
CC1CN1P(=O)(N1CCc2ccccc21)N1CC1C (centres undefined),-21.8%,-7.9%,-5.6%,-24.7%,5.9%,0.85%
O=C([O-])c1ccccc1[SH2+].[Cr+3].[NH-]CC[NH-].[NH-]CC[NH-].[O-][Cl+3]([O-])([O-])O,11.9%,-1.95%,-11.8%,-19.4%,1.35%,-26.4%
CCCCOP(O)(=S)OCCCC.[Y],-20.9%,2.95%,4.2%,25.4%,-8.6%,-2.75%
Oc1ccc(CC2NCCc3cc(O)c(O)cc32)cc1O (centres undefined),17.5%,-4.15%,26.3%,24.3%,26.4%,23.1%
CCC(C)C(=O)OC1CC2(C)C(c3ccoc3)OC(=O)CC23OC2(C)OC34C(OC(=O)C(C)C)C3(O)C(OC(=O)C5(C)OC5C)C5(C)CC3(O)C(C)(C5CC(=O)OC)C14O2 (centres undefined),24.4%,19.1%,9.3%,26.9%,13.1%,-24.3%
CN1CN(c2ccccc2)C2(CCN(CCC3Oc4ccccc4O3)CC2)C1=O,-22.4%,6.45%,-0.4%,-1.2%,-1.35%,3.35%
N#CCN(CC#N)[N+](=O)[O-],6.8%,-4.95%,-14.2%,-6%,-26.3%,0.4%
COc1ccc(OP2OCC(C)O2)cc1 (centres undefined),-1.1%,-46.8%,-10.4%,-30%,-2.6%,2.5%
Cc1cccc(C)c1NC(=O)C(=O)C1C(=O)NC(=O)NC1=O,-45.5%,-2.6%,-6%,15.8%,-17.1%,-31.9%
CN1CCNCC1,11.1%,-6.55%,-10.5%,-18.4%,11.5%,5.75%

Compound,growth inhibition [1],growth inhibition [2],growth inhibition [3],growth inhibition [4],growth inhibition [5],growth inhibition [6]
CC(C)CCCC(C)C1CCC2C3CC=C4CC([Se][As](C)C)CCC4(C)C3CCC12C (centres undefined),11.1%,-0.1%,8.55%,14.7%,0.6%,-7.4%
Cc1ccc(OP(=O)(Oc2ccc(C)cc2)Oc2ccc(C)cc2)cc1.Cc1ccc(OP(=O)(Oc2ccc(C)cc2)Oc2ccc(C)cc2)cc1.[Cl][Ni][Cl],23.5%,35.8%,29.4%,4.2%,38.4%,59.3%
CCCCCCCCCCC(=O)O,0.25%,-2.2%,24.9%,-4.65%,-15.4%,15.2%
FC(F)(F)c1ccc(Cl)c(NC2=NCCCS2)c1,-7.85%,-0.35%,2.15%,2.05%,0.4%,-3.6%
CN(C)c1ccc(/C=C/C=C\C2=CC(=C\C=C/C=C3C=CC(=[N+](C)C)C=C3)/Sc3ccccc32)cc1,-36.4%,-45.9%,-63.7%,-29.6%,-27.4%,-55.3%
COc1ccc2c(C3(O)CCNCC3)c[nH]c2c1,0.1%,-1.3%,-3.7%,2.75%,-3.7%,3.8%
NP(=O)(Oc1cccc2c(OP(N)(=O)N(CCCl)CCCl)cccc12)N(CCCl)CCCl (centres undefined),6.95%,-3.65%,8.1%,-29.7%,-3.25%,16.9%
CCCC[C@H]1C(=O)O[C@H](C)[C@H](NC(=O)c2cccc(NC=O)c2O)C(=O)O[C@@H](C)[C@@H]1OC(=O)CC(C)C,18.4%,12.5%,30.9%,16.4%,13.6%,44.2%
O=C(Nc1cccc(Cl)c1Cl)C(Cl)(Cl)Cl,11.8%,20.9%,19.4%,6.35%,31.2%,28.8%
NNC(=O)NNC(=O)NN,-5.95%,-3.1%,-12.3%,1.65%,-8.25%,9.9%
COc1ccc2nc3c4ccccc4scc-3c2c1,99.4% (active),99.5% (active),99.5% (active),99.2% (active),99.2% (active),99.3% (active)
COC(=O)C(O)(c1ccccc1)C1CCCC1 (centres undefined),20.8%,-10.1%,-10.6%,11.9%,10.1%,-9.5%
CC(C)OP(=O)(OC(C)C)/C(C#N)=C/c1ccco1,-23.9%,-51%,-23.6%,-32.2%,-20.1%,-31.9%
Cc1c[nH]cn1.Cc1c[nH]cn1.Cc1c[nH]cn1.Cc1c[nH]cn1.Cc1c[nH]cn1.Cc1c[nH]cn1.N#CS.[Mn+2],6.1%,4.3%,4.35%,-4.8%,4.1%,5.05%
CN1CN(c2ccccc2)C2(CCN(CCc3cc4ccccc4o3)CC2)C1=O,-30.9%,-10.1%,-12.8%,-28.9%,3.4%,-22.2%
COc1ccc(C=C(C#N)C#N)cc1OC,-2.8%,-8.15%,-1.95%,-24.2%,-1.3%,-0.25%
O=C(c1cc(N(CCCl)CCCl)c([N+](=O)[O-])cc1[N+](=O)[O-])N1CCOCC1,-1.6%,-3.55%,13.2%,3.55%,19.3%,-3.75%
Cc1cccc(CCF)c1,-8.4%,8.5%,1.25%,-3.8%,-0.15%,-4.75%
[CH3][Sb]1([CH3])([I])[CH2]CC[CH2]1,-6.55%,-5.35%,-5.75%,-11.1%,27.2%,33.9%

# — PubChem BioAssay (NCI)
